This passage reports Percent Effect results from ChEMBL document CHEMBL3988442, “University of Dundee, Small-Polar-MMV Screening Library” (2021).

Holding throughout (parameters): scale not given: direction of the effect not stated beside the values
The target of assay [1] is Protein translocase subunit SecA (Escherichia coli (strain K12)) (UniProt P10408). Description: Assay to Identify E. coli SecA ATPase Inhibitors. The assay is classed as functional. Conditions: 30 µM.
For assay [2], the target named is T1, Ubiquitin-activating enzyme e1, putative (Leishmania donovani (strain BPK282A1)) (UniProt E9BSI1).
T1 sequence (whole entry): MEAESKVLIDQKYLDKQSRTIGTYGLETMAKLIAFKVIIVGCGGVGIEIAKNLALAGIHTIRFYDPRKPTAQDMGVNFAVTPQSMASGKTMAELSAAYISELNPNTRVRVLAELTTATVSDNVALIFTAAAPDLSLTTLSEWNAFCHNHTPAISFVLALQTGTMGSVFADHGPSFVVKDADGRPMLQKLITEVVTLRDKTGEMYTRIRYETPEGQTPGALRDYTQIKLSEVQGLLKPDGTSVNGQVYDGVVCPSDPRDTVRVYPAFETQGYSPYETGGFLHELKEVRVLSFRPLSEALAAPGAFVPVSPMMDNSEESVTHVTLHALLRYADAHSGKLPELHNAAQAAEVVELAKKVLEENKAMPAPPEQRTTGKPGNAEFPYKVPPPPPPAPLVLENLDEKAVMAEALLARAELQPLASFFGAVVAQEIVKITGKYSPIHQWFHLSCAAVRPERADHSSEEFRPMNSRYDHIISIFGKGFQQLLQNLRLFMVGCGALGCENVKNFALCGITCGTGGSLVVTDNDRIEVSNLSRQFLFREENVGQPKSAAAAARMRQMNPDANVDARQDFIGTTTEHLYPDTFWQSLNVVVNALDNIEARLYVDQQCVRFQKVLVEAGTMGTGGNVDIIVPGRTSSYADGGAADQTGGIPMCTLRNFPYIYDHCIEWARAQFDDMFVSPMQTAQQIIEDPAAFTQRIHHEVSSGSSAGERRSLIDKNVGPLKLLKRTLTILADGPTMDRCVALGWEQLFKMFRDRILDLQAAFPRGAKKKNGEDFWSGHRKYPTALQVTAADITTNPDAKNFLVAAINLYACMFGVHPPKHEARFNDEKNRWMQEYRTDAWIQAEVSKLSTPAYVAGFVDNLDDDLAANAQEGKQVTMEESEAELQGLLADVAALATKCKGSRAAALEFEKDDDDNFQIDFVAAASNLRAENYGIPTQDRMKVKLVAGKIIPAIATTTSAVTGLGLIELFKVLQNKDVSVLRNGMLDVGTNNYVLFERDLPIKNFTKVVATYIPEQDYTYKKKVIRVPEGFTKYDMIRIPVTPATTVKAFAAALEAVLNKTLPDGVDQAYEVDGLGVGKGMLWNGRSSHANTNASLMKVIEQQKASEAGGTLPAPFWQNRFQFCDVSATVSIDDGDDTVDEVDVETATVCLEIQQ
The assay is described as follows: Leishmania donovani Ubiquitin Activating Enzyme (LdE1). The assay is classed as functional. The settings on record: 30 µM.

Assay [3] concerns the target AMP-activated protein kinase, AMPK (Homo sapiens) (UniProt P54646+O43741+P54619+Q9UGJ0+Q9Y478+Q13131+Q9UGI9). Description: AMP-dependent Kinase enzyme assay. An in vitro enzyme assay that detects ADP turnover that is directly proportional to AMPK activity. This uses naive AMPK that is activated during the assay with MK-8722. Type of assay: functional. Conditions: 30 µM.

Assay [4] addresses Sialic acid-binding Ig-like lectin 9 (Homo sapiens) (UniProt Q9Y336). The assay is described as follows: Hs-Siglec9 ALPHAscreen SOP 20170721. Conditions: 10 µM. On the technique in general: In Alpha technology, singlet oxygen from a donor bead excites a nearby acceptor bead.
The subject of a further assay is Trypanosoma cruzi. Description: Trypanosoma cruzi phosphomannomutase and mannose-1-phosphate guanylyltransferase assay. Type of assay: functional. The settings on record: 10 µM.
Assay [5] addresses T2, Arginase-2, mitochondrial (Homo sapiens) (UniProt P78540).
T2 sequence (whole entry): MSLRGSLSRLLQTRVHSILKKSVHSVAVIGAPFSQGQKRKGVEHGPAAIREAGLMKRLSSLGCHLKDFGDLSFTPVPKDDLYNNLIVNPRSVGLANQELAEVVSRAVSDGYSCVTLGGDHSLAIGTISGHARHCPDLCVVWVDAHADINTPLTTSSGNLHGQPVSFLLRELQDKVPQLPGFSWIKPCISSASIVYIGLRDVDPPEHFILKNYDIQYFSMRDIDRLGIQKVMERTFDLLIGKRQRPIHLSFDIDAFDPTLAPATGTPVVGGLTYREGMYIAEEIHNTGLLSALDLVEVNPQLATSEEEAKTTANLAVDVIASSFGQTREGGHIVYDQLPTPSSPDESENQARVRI
The assay is described as follows: in vitro enzyme assay to detect the production of urea directly proportional to the activity of Arginase II. Also: in the data most compounds retested in dose-response had high values. The settings on record: 33.3 µM. Type of assay: functional.

Assay [6] has as its target T3, Proteasome subunit beta (Trypanosoma cruzi) (UniProt O96673).
T3 sequence (whole entry): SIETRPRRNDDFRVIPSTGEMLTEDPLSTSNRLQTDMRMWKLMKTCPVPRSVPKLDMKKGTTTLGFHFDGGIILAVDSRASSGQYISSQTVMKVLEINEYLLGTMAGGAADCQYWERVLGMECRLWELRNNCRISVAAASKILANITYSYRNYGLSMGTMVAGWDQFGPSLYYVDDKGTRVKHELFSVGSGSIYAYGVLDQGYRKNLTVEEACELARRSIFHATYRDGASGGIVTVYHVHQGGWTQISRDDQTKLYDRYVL
Description: Trypanosoma cruzi proteasome chymotrypsin-like activity (TcProtChymo) assay. Also: in the data most compounds retested in dose-response had high values. Type of assay: functional. The settings on record: 9.37 µM.

The species entered for the next assay is Homo sapiens. The assay is described as follows: To identify inhibition of the IFN signalling (Jak-Stat) pathway via expression of an eGFP reporter gene under the control of an IFN-stimulated response element (ISRE) containing MxA promoter. The assay is classed as functional. Conditions: 30 µM. (A reporter such as luciferase makes a cellular process visible.)

Assay [7] has as its target T4, Tyrosyl-tRNA synthetase, putative (Trypanosoma cruzi (strain CL Brener)) (UniProt Q4DSP6).
T4 sequence (whole entry): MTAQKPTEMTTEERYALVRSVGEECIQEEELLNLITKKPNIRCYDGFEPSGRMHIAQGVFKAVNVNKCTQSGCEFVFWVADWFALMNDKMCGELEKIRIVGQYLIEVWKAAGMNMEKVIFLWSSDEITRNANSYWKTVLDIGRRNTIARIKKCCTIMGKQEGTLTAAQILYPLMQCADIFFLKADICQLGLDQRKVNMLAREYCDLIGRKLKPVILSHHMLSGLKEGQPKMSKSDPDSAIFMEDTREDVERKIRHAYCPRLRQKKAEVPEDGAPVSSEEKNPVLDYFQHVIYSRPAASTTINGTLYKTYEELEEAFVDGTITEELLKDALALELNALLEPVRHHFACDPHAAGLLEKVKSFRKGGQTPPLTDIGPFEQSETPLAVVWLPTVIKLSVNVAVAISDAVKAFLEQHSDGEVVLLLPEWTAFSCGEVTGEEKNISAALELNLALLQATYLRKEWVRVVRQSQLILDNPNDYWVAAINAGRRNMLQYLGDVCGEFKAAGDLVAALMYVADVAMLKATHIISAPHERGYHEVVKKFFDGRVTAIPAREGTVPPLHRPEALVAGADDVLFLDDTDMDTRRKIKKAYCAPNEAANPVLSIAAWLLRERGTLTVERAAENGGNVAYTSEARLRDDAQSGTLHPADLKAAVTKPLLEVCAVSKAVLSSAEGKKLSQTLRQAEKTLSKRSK
Description: Trypanosoma cruzi tyrosyl tRNA synthetase (TcYRS) _High Tyrosine SOP. Also: in the data most compounds retested in dose-response had high values. The assay is classed as functional. Conditions: 30 µM.

For assay [8], the target named is T4, Tyrosyl-tRNA synthetase, putative (Trypanosoma cruzi (strain CL Brener)). The assay is described as follows: Trypanosoma cruzi tyrosyl tRNA synthetase (TcYRS) SOP. The assay is classed as functional. Conditions: 30 µM.
The target in assay [9] is Chromo domain-containing protein 1 (Saccharomyces cerevisiae (strain ATCC 204508 / S288c) (Baker's yeast)) (UniProt P32657). Description: ScCHD-1 Enzyme Inhibition Assay. Also: in the data most compounds retested in dose-response had high values. Type of assay: functional. Conditions: 30 µM.
Chromo domain-containing protein 1 (Saccharomyces cerevisiae (strain ATCC 204508 / S288c) (Baker's yeast)), sequence (P32657 whole entry, the tested form may be a part): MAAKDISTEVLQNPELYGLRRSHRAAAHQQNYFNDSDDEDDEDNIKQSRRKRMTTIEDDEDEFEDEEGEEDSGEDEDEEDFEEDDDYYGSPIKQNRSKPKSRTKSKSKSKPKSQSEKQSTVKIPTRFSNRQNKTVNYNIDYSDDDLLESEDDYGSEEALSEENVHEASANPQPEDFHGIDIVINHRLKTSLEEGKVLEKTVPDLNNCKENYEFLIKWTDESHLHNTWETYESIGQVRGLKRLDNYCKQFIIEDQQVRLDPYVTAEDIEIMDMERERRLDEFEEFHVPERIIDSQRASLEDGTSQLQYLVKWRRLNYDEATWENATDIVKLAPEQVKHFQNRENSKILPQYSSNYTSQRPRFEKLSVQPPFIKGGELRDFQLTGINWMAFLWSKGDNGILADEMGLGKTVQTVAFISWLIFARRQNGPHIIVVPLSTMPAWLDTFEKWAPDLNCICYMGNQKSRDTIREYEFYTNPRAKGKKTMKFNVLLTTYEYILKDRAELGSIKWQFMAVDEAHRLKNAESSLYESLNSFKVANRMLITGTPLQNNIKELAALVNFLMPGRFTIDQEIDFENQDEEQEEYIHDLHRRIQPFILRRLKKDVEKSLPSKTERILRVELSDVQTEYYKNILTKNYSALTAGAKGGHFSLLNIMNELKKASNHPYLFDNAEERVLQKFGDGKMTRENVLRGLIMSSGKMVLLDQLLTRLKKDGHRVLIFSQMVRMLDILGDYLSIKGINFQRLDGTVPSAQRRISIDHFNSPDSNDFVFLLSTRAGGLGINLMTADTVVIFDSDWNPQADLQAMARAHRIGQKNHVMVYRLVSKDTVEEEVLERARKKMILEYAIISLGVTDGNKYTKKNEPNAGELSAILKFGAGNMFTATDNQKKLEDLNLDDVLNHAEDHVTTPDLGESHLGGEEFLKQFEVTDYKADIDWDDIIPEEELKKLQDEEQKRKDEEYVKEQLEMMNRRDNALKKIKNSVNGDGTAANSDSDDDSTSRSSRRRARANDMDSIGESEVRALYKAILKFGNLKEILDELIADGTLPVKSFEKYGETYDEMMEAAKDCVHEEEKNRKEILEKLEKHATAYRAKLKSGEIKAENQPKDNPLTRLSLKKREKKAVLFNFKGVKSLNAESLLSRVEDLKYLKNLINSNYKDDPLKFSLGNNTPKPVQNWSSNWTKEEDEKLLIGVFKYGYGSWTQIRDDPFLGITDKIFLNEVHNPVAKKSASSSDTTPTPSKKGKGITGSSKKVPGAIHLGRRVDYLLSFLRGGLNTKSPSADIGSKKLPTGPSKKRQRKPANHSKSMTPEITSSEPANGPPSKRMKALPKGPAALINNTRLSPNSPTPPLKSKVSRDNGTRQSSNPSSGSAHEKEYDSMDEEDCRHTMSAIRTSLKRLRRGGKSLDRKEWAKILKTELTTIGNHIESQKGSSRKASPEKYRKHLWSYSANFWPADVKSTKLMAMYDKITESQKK

For some of these results: Results with a measured potency or affinity are listed apart.

Sialic acid-binding Ig-like lectin 9 (Homo sapiens), sequence (Q9Y336 whole entry): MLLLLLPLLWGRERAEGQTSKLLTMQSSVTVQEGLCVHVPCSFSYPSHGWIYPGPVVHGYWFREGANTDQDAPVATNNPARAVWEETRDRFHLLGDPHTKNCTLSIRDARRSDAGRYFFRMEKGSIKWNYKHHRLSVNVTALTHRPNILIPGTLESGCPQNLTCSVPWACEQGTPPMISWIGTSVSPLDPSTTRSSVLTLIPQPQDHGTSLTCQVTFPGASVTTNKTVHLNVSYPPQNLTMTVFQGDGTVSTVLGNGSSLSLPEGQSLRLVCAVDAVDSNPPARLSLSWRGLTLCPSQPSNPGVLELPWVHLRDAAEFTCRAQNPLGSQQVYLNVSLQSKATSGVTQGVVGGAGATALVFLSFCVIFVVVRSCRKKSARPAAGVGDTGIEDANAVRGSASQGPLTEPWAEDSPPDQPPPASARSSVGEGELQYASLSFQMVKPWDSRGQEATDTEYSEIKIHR
Protein translocase subunit SecA (Escherichia coli (strain K12)), sequence (P10408 whole entry): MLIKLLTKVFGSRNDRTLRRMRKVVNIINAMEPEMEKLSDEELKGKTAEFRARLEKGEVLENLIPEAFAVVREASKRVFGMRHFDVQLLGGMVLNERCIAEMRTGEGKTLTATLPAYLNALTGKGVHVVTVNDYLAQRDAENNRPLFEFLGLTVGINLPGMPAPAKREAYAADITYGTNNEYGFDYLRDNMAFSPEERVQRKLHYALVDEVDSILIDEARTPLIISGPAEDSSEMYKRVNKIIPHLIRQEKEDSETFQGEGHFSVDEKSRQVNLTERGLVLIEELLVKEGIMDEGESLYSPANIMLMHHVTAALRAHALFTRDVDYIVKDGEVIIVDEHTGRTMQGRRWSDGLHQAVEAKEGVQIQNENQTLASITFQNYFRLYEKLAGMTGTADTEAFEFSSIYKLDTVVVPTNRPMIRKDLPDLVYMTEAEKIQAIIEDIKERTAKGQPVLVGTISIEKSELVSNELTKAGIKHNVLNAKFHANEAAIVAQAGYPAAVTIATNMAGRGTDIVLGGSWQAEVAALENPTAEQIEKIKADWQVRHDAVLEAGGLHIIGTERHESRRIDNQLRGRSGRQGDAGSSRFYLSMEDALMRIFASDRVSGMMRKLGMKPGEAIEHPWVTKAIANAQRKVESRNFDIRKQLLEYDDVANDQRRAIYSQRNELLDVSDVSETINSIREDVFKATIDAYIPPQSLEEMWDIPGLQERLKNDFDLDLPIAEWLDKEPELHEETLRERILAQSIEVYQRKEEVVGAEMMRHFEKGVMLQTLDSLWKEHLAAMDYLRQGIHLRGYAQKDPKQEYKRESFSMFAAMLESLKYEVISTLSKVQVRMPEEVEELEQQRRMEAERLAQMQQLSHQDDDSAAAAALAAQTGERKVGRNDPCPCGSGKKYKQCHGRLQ

As to `Cc1ccc(C)c(OC2CCN(C(=O)c3ccc(C)[nH]c3=O)CC2)c1`, the Percent Effect is -3.58% in assay [1]; 15.8% in [2]; -5.18% in assay [3]; 6.14% in assay [4]; 8.84% in the assay with Trypanosoma cruzi; 1.53% in assay [5]. Besides, the Percent Effect in [6] is 10.9%; in the assay filed under Homo sapiens, 11.6%; in assay [7], 5.39%; in [8], 12.2%; in assay [9] it was -11.4%.
Consider `O=C(Nc1ccnc(OC2CCOC2)c1)c1cc(F)ccc1F` (stereo not drawn), for which the Percent Effect in [1] was -5.45%; in assay [2], -1.39%; in assay [3], 2.94%; in assay [4] it was 5.39%; in the assay on Trypanosoma cruzi it was -1.65%; in assay [5] it was -2.65%. Besides, the Percent Effect in assay [6] was 11.6%; in the assay listed under Homo sapiens, 2.19%; in assay [7], -5.26%; in assay [8], -10.3%; in [9], 9.81%.
In the case of `CCc1n[nH]c(C2CN(CCc3cccs3)CCO2)n1` (stereo not drawn), the Percent Effect is -7.68% in [1]; 11.4% in assay [2]; -4.38% in assay [3]; -6.28% in [4]; 3.38% with Trypanosoma cruzi; -1.94% in assay [5]. For the same compound, the Percent Effect is 8.06% in assay [6]; -6.82% in the assay listed under Homo sapiens; 2.08% in assay [7]; 17.7% in assay [8]; -43.9% in assay [9].
As for `O=C([C@@H]1COC[C@H]2CN(C3CCOCC3)C[C@H]21)N1CCCCO1`, the Percent Effect in assay [1] was 0.287%; in assay [2], 13.3%; in assay [3], -0.78%; in assay [4] it was -8.11%; in the assay on Trypanosoma cruzi, 0.386%; in assay [5], -46.4%. Moreover, the Percent Effect in assay [6] is 6.67%; in the assay listed under Homo sapiens, 7.44%; in assay [7], 2.08%; in assay [8], 20%; in [9] it was -6.62%.
For `CC(CNC(=O)Nc1cn[nH]c1)N1CCOCC1` (stereo not drawn), the Percent Effect in assay [1] is -0.592%; in assay [2], 13%; in [3] it was 1.69%; in [4] it was -6.2%; with Trypanosoma cruzi, -3.04%; in [5], 6.53%. Besides, the Percent Effect in [6] was 15.9%; in the assay listed under Homo sapiens, 25%; in assay [7] it was 7.62%; in assay [8], 18.8%; in assay [9], -18.5%.
`CC(=O)N1CCCN(C(=O)c2csc(-c3ccc(C)cc3C)n2)CC1`: the Percent Effect in assay [1] was -4.67%; in assay [2] it was 18.9%; in assay [3], -3.68%; in assay [4] it was 14.8%; with Trypanosoma cruzi it was 7.15%; in [5], -7.58%. The Percent Effect in assay [6] is 5.39%; in the assay filed under Homo sapiens it was 30%; in [7], 5.94%; in assay [8] it was 23.2%; in assay [9], -6.02%.
Take `COCCN1CCN(C(=O)c2ccncc2F)Cc2cccnc21`: the Percent Effect in assay [1] is 2.77%; in assay [2], 6.67%; in assay [3], 4.36%; in [4] it was -2.01%; in the assay on Trypanosoma cruzi, -10.6%; in assay [5], -1.58%. Moreover, the Percent Effect in assay [6] is 20.3%; in the assay listed under Homo sapiens it was 0.197%; in assay [7], 3.17%; in [8], -5.13%; in assay [9] it was -10.5%.
As for `Cc1cc(NC(=O)Cn2cc(C#N)c(=O)c3cc(Br)ccc32)no1`, the Percent Effect is -5.99% in [1]; -45.3% in assay [2]; -1.25% in assay [3]; 3.63% in [4]; -1.27% with Trypanosoma cruzi; -9.9% in assay [5]. The Percent Effect was 13.8% in assay [6]; 19.5% in the assay listed under Homo sapiens; -14.8% in assay [7]; -60.5% in [8]; 80.7% in assay [9].
